In PubChem BioAssay (Tox21):
A number with no mark means an inactive call. Results filed as inconclusive are left out. Where a call stands in place of a potency, no number is given. The source made the active and inactive calls. Calls follow the shape of the dose curve; as a rule, active = well fitted curve in the direction sought with a large enough effect in the repeat runs; inconclusive = weak or mixed curves; inactive = no such curve, though single readings can be large; an effect the other way counts as inactive or inconclusive.

Tests used:
[1] = Human pregnane X receptor (PXR) small molecule agonists, qHTS cell viability counter screen (AID 1346977); also: nearly all actives have a fitted effect of over 50% in size; also: potency is read from the fitted curve at half-maximal effect
Procedure, shortened: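 HepG2 cells stably carrying the PXR-Luc reporter are cultured with 5% charcoal-stripped FBS and treated with compounds for 24hr. CellTiter-Fluor is added at 23hr and fluorescence is read after 1hr.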

[2] = Caspase-3/7 induction in HepG2 cells by small molecules, qHTS assay (AID 1346978); also: nearly all actives have a fitted effect of over 15% in size; also: potency is read from the fitted curve at half-maximal effect
Procedure, shortened: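 Wild-type HepG2 cells, 2,000/well, settled 5 hr at 37 C and 5% CO2, then compound-treated for 17 hr; caspase-3/7 activity read by luminescent Caspase-Glo 3/7 after 30 min at room temperature.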

[3] = Caspase-3/7 induction in CHO-K1 cells by small molecules, qHTS cell viability counter screen (AID 1346979); also: nearly all actives have a fitted effect of over 35% in size; also: potency is read from the fitted curve at half-maximal effect
Procedure, shortened: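 Seeding: 1,500 CHO-K1 cells/well. Rest: 5hr, 37C. Treatment: compounds in DMSO, 16hr. Read: CellTiter-Fluor, 1hr, fluorescence.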

[4] = Caspase-3/7 induction in CHO-K1 cells by small molecules, qHTS assay (AID 1346980); also: nearly all actives have a fitted effect of over 15% in size; also: potency is read from the fitted curve at half-maximal effect
Procedure, shortened: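 Wild-type CHO-K1 cells exposed to compounds for 17hr at 37 C, 5% CO2. Caspase-3/7 activity then measured by Caspase-Glo 3/7 luminescence after 30min at room temperature.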

[5] = Caspase-3/7 induction in HepG2 cells by small molecules, qHTS cell viability counter screen (AID 1346981); also: nearly all actives have a fitted effect of over 30% in size; also: potency is read from the fitted curve at half-maximal effect; as to activity change, negative = cytotoxicity: series mostly up to about 92 µM
Procedure, shortened: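 Steps: seed 2,000 HepG2 cells per well; incubate 5 hr at 37 C; pin-add compounds in DMSO; incubate 16 hr; add CellTiter-Fluor; after 1 hr at 37 C and 5% CO2, read fluorescence.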

[6] = molecular target: Nuclear receptor subfamily 1 group I member 2 (Homo sapiens) (UniProt O75469); assay: Human pregnane X receptor (PXR) small molecule agonists, qHTS assay (AID 1346982); also: nearly all actives have a fitted effect of over 35% in size; also: potency is read from the fitted curve at half-maximal effect
Sequence of Nuclear receptor subfamily 1 group I member 2 (Homo sapiens) (O75469 whole entry, looked up): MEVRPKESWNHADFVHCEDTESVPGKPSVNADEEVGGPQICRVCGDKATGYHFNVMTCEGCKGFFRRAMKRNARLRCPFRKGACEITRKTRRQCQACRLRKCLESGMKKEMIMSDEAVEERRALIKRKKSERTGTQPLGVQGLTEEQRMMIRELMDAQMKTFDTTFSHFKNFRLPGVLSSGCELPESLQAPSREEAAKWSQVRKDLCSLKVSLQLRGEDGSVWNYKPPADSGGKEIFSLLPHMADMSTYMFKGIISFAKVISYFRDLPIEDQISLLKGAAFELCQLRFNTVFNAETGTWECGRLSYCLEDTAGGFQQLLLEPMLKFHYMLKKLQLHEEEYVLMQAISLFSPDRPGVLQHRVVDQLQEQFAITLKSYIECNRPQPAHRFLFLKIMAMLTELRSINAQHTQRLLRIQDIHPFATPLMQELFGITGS
Procedure, shortened: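 Agonist mode qHTS: PXR-Luc HepG2 cells plated 5 hr before DMSO-dissolved compounds were pinned in, cultured 24 hr at 37 C, 5% CO2; ONE-Glo luminescence readout.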

[7] = molecular target: Nuclear receptor subfamily 1 group I member 2 (Rattus norvegicus) (UniProt Q9R1A7); assay: Rat pregnane X receptor (rPXR) activation by small molecules, qHTS assay (AID 1346983); conditions: rPXR luciferase reporter cells, One-Glo luminescence, 24 h; max activation: hits give high values; also: nearly all actives have a fitted effect of over 20% in size; also: potency is read from the fitted curve at half-maximal effect
Sequence of Nuclear receptor subfamily 1 group I member 2 (Rattus norvegicus) (Q9R1A7 whole entry, looked up): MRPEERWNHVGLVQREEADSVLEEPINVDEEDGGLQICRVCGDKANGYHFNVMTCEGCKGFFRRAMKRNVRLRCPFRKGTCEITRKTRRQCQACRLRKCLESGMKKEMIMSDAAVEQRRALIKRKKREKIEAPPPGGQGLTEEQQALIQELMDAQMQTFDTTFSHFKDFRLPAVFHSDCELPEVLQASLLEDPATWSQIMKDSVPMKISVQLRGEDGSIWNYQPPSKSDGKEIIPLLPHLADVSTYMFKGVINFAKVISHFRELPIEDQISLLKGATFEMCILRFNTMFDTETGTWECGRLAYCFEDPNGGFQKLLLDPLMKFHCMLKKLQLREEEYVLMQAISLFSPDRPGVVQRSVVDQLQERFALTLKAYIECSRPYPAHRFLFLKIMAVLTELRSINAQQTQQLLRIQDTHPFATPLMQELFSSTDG
Procedure, shortened: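 Cell-based rPXR activation assay: rPXR cells, 2,000 per well, rested 5hr at 37 C, then exposed to compounds in DMSO for 24 hr at 37 C. Luciferase activity read by One-Glo luminescence after 30 min at room temperature.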

[8] = molecular target: Nuclear receptor subfamily 1 group I member 2 (Homo sapiens) (UniProt O75469); assay: CYP3A4 induction through human pregnane X receptor (PXR) by small molecules, qHTS assay (AID 1346984); also: nearly all actives have a fitted effect of over 40% in size
Procedure, shortened: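 Steps: seed DPX-2 cells, 5 hr at 37C; pin-transfer compounds; 24 hr at 37C; add Luciferin-IPA (3uM final), 3 hr at 37C; add One-Glo, 30 min RT; read luminescence.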

[9] = molecular target: Nuclear receptor subfamily 1 group I member 2 (Homo sapiens) (UniProt O75469); assay: Human pregnane X receptor (PXR) activation by small molecules, qHTS assay (AID 1346985); also: nearly all actives have a fitted effect of over 40% in size; also: potency is read from the fitted curve at half-maximal effect
Procedure, shortened: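 DPX-2 cells (HepG2 co-transfected with a PXR response element and a CYP3A4-promoter luciferase construct) were seeded at 2,000 per well, rested 5 hr at 37C, then exposed to DMSO-dissolved compounds for 24 hr. Activation was read as luciferase luminescence.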

[10] = molecular target: Cytochrome P450 2D6 (Homo sapiens) (UniProt P10635); assay: Cytochrome P450 Family 2 Subfamily D Member 6 (CYP2D6) small molecule antagonists: luciferase reporter qHTS assay (AID 1671196); also: nearly all actives have a fitted effect of over 50% in size; also: potency is read from the fitted curve at half-maximal effect; as to activity change, negative = inhibition: series mostly up to about 120 µM
Sequence of Cytochrome P450 2D6 (Homo sapiens) (P10635 whole entry, looked up): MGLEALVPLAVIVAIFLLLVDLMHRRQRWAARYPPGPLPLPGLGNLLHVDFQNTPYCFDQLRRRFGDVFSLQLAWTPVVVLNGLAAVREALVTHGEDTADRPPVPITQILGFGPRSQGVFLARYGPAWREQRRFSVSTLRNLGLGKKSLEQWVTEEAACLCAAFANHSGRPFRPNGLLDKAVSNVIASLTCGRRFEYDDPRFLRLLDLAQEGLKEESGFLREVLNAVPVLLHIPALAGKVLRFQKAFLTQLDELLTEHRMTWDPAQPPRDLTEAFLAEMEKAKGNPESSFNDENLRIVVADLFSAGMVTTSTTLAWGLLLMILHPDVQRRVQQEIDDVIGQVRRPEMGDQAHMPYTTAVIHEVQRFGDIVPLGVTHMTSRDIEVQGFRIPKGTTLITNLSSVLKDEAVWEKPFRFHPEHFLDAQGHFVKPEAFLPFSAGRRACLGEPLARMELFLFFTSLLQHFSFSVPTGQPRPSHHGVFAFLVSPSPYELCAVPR
Procedure, shortened: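 P450-Glo format: CYP2D6 converts a proluciferin substrate to luciferin in an NADPH-driven reaction lasting 1 h at room temperature. Light output, proportional to CYP2D6 activity, reflects interference by test chemicals.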

With `O=C(O)C(S)C(S)C(=O)O` (configuration not stated) the Potency [1] was “inactive”, the Potency [2] was “inactive” and the Potency [3] was “inactive”. The Potency [4] was “inactive”, the Potency [5] was “inactive” and the Potency [6] was “inactive”. For the same compound, the max activation [7] was -9.28%, the Potency [8] was “inactive” and the Potency [9] was “inactive”. For the same compound, the Potency [10] was “inactive”.
For `CCN(CC)c1ccc(C(=C2C=CC(=[N+](CC)CC)C=C2)c2cc(S(=O)(=O)O)ccc2S(=O)(=O)[O-])cc1`, the Potency [1] was 15 µM (active), the Potency [2] was “inactive” and the Potency [3] was 26.6 µM (active). For the same compound, the Potency [4] was “inactive”, the Potency [5] was 23.7 µM (active) and the Potency [6] was “inactive”.
With `CC(=O)[O][Al][O]C(C)=O` the Potency [1] was “inactive”, the Potency [2] was “inactive” and the Potency [3] was “inactive”. For the same compound, the Potency [4] was “inactive”, the Potency [5] was “inactive” and the Potency [6] was “inactive”. For the same compound, the max activation [7] was -1.35%, the Potency [8] was “inactive” and the Potency [9] was “inactive”.
`C/C=C/C(=O)CC` showed an activity change, negative = cytotoxicity [1] of -29.3% [at 19 µM], a caspase activation [2] of 0.108% [at 19 µM] and an activity change, negative = cytotoxicity [3] of 0.0214% [at 19 µM]. For the same compound, the caspase-3/7 activation [4] was 1.13% [at 19 µM], the activity change, negative = cytotoxicity [5] was -1.71% [at 19 µM] and the Potency [6] was 10.5 µM (active).
In the case of `CCCCCCCC/C=C\CCCCCCCC(=O)OCC`, the Potency [1] is reported as “inactive”, the Potency [2] is reported as “inactive” and the Potency [3] is reported as “inactive”. The Potency [4] was “inactive”, the Potency [5] was “inactive” and the Potency [6] was “inactive”.
With `C[N+](C)(C)CCOC(=O)CCC(=O)OCC[N+](C)(C)C` the Potency [1] was “inactive”, the Potency [2] was “inactive” and the Potency [3] was “inactive”. For the same compound, the Potency [4] was “inactive”, the Potency [5] was “inactive” and the Potency [6] was “inactive”. For the same compound, the max activation [7] was -0.297%, the Potency [8] was “inactive” and the Potency [9] was “inactive”. For the same compound, the Potency [10] was “inactive”.
`Cc1[nH]c(C)c(Cl)c(=O)c1Cl` showed an activity change, negative = cytotoxicity [1] of 6.66% [at 19 µM], a caspase activation [2] of 0.0051% [at 19 µM] and an activity change, negative = cytotoxicity [3] of 1.93% [at 19 µM]. For the same compound, the caspase-3/7 activation [4] was -0.964% [at 19 µM], the activity change, negative = cytotoxicity [5] was -0.581% [at 19 µM] and the activation [6] was -7.31% [at 19 µM]. For the same compound, the max activation [7] was -3.17%, the Potency [8] was “inactive” and the Potency [9] was “inactive”. The activity change, negative = inhibition [10] was -9.89% [at 23.6 µM].
With `CCCCCCCCO[C@@H]1O[C@H](CO)[C@@H](O)[C@H](O)[C@H]1O` the Potency [1] was “inactive”, the Potency [2] was “inactive” and the Potency [3] was “inactive”. The Potency [4] was “inactive”, the Potency [5] was “inactive” and the Potency [6] was “inactive”. The Potency [10] was “inactive”.
In the case of `C#CCN(C)CCCOc1ccc(Cl)cc1Cl`, the Potency [1] is reported as “inactive”, the Potency [2] is reported as “inactive” and the Potency [3] is reported as “inactive”. The Potency [4] was “inactive”, the Potency [5] was “inactive” and the Potency [6] was 29.8 µM (active). For the same compound, the max activation [7] was -1.33%, the Potency [9] was “inactive” and the Potency [10] was 1.55 µM (active).
For `OCc1cc(C(O)CNCCCCCCOCCCCc2ccccc2)ccc1O` (configuration not stated), the Potency [1] was 21.1 µM (active), the Potency [2] was “inactive” and the Potency [3] was 23.7 µM (active). The Potency [4] was “inactive”, the Potency [5] was 26.6 µM (active) and the Potency [6] was “inactive”. For the same compound, the max activation [7] was 0.017% and the Potency [9] was “inactive”.
In the case of `CC(=O)NO`, the Potency [1] is reported as “inactive”, the Potency [2] is reported as “inactive” and the Potency [3] is reported as “inactive”. For the same compound, the Potency [4] was “inactive”, the Potency [5] was “inactive” and the Potency [6] was “inactive”. For the same compound, the max activation [7] was -0.0404%, the Potency [8] was “inactive” and the Potency [9] was “inactive”. The Potency [10] was “inactive”.
With `CCC(Cl)CCC(Cl)C(Cl)CC(Cl)C(Cl)C(Cl)CCl` (configuration not stated) the Potency [1] was “inactive”, the Potency [2] was “inactive” and the Potency [3] was “inactive”. For the same compound, the Potency [4] was “inactive”, the Potency [5] was “inactive” and the Potency [6] was “inactive”. For the same compound, the Potency [10] was “inactive”.
In the case of `CC(CSC(=O)c1ccccc1)C(=O)N1C[C@@H](Sc2ccccc2)C[C@H]1C(=O)O` (some centres not stated), the activity change, negative = cytotoxicity [1] is reported as 14.3% [at 19 µM], the caspase activation [2] is reported as 0.287% [at 19 µM] and the activity change, negative = cytotoxicity [3] is reported as -1.81% [at 19 µM]. For the same compound, the caspase-3/7 activation [4] was 0.0462% [at 19 µM], the activity change, negative = cytotoxicity [5] was -2.03% [at 19 µM] and the activation [6] was 21.6% [at 19 µM]. The max activation [7] was -2.82%, the Potency [8] was “inactive” and the Potency [9] was “inactive”. For the same compound, the activity change, negative = inhibition [10] was 2.02% [at 23.6 µM].
With `N=c1ccn2c(n1)O[C@H]1[C@H](O)[C@@H](CO)O[C@H]12` the Potency [1] was “inactive”, the Potency [2] was “inactive” and the Potency [3] was “inactive”. For the same compound, the Potency [4] was “inactive”, the Potency [5] was “inactive” and the Potency [6] was “inactive”. The max activation [7] was 4.22%, the Potency [9] was “inactive” and the Potency [10] was “inactive”.
For `CCN(CC)CCNc1ccc(CNC=O)c2sc3ccc(OC)cc3c(=O)c12`, the Potency [1] was 9.69 µM (active), the Potency [2] was 61.1 µM (active) and the Potency [3] was 6.11 µM (active). The Potency [4] was 30.6 µM (active), the Potency [5] was 9.69 µM (active) and the Potency [6] was “inactive”. For the same compound, the Potency [10] was 6.33 µM (active).
With `CCCCC(CC)CN1C(=O)C2C3C=CC(C3)C2C1=O` (configuration not stated) the Potency [1] was “inactive”, the Potency [2] was “inactive” and the Potency [3] was “inactive”. For the same compound, the Potency [4] was “inactive”, the Potency [5] was “inactive” and the Potency [6] was 27.3 µM (active). The Potency [10] was 31.7 µM (active).
In the case of `Cc1cccc(C)c1NC(=O)CN(CC(=O)O)CC(=O)O`, the Potency [1] is reported as “inactive”, the Potency [2] is reported as “inactive” and the Potency [3] is reported as “inactive”. For the same compound, the Potency [4] was “inactive”, the Potency [5] was “inactive” and the Potency [6] was “inactive”. The max activation [7] was -0.0723%, the Potency [8] was “inactive” and the Potency [9] was “inactive”. For the same compound, the Potency [10] was “inactive”.
For `Cc1cccc(C)c1OCC(=O)N[C@@H](Cc1ccccc1)[C@@H](O)C[C@H](Cc1ccccc1)NC(=O)[C@H](C(C)C)N1CCCNC1=O`, the Potency [1] was 29.8 µM (active), the Potency [2] was “inactive” and the Potency [3] was 26.6 µM (active). For the same compound, the Potency [4] was “inactive”, the Potency [5] was 26.6 µM (active) and the Potency [6] was 29.8 µM (active). The Potency [7] was 11.2 µM (active) and the Potency [9] was 3.98 µM (active).
For `COc1cc(Cl)ccc1Oc1ccc(Cl)cc1Cl`, the Potency [1] was “inactive”, the Potency [2] was “inactive” and the Potency [3] was “inactive”. The Potency [4] was “inactive”, the Potency [5] was “inactive” and the Potency [6] was 26.5 µM (active). For the same compound, the Potency [10] was “inactive”.
For `CCCCCCc1ccc(-c2ccc(C#N)cc2)cc1`, the Potency [1] was “inactive”, the Potency [2] was “inactive” and the Potency [3] was “inactive”. The Potency [4] was “inactive”, the Potency [5] was “inactive” and the Potency [6] was “inactive”. The Potency [10] was 39.2 µM (active).
For `C=C(C)C(=O)OCCOCC`, the Potency [1] was “inactive”, the Potency [2] was “inactive” and the Potency [3] was “inactive”. For the same compound, the Potency [4] was “inactive”, the Potency [5] was “inactive” and the Potency [6] was “inactive”. For the same compound, the Potency [10] was 31.9 µM (active).
For `CNC(=O)CN(CCN(CCN(CC(=O)[O-])CC(=O)NC)CC(=O)[O-])CC(=O)[O-].O.[Gd+3]`, the Potency [1] was “inactive”, the Potency [2] was “inactive” and the Potency [3] was “inactive”. The Potency [4] was “inactive”, the Potency [5] was “inactive” and the Potency [6] was “inactive”. The Potency [10] was “inactive”.
